Each structure is given as a SMILES string. Inconclusive results are not listed. Active and inactive are the calls of the source. The calls were made as follows: active = hit-call score of the fitted dose curve at least 0.9, where 1 is the maximum; inconclusive = response in the unintended direction; inactive = score below 0.9.

Chain of Broad substrate specificity ATP-binding cassette transporter ABCG2 (Homo sapiens) (Q9UNQ0 whole entry, looked up): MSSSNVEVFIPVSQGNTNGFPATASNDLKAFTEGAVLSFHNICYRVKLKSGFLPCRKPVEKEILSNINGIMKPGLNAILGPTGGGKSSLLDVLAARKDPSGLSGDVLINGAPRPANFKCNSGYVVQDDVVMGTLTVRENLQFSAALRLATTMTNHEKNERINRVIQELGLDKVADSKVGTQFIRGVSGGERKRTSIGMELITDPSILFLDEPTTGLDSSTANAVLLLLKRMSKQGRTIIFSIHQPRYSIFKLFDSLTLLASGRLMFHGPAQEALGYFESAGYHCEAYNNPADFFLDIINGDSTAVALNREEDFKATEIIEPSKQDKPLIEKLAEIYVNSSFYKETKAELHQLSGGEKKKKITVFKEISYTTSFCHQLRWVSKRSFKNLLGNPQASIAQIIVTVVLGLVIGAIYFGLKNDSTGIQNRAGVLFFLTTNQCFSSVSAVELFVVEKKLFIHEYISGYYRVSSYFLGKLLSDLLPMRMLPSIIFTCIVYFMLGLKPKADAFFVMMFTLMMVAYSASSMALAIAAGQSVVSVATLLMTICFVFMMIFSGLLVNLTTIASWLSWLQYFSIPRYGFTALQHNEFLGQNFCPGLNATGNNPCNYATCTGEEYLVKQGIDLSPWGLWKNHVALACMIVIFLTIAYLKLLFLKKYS

Read-out in the first experiment: xenobiotic metabolism (CYP1A2), CYP1A2 (gene 1544)
Nature of the experiment: CLD_CYP1A2_48hr: CellzDirect (CLD) Gene Expression Assay for xenobiotic metabolism (CYP1A2) at 48 hours (AID 2283703). An outline of the steps:
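Cytotoxicity was flagged yes/no from morphology, while CYP1A2 transcript induction was detected by qNPA chemiluminescence after a 48-hour exposure. Human primary hepatocyte cultures from separate donors received fresh dosing solutions daily over two days, with 0.2% DMSO as vehicle and baseline.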
As to `C[N+]1(C)CCCCC1`, the result was inactive.
Broadly, the AC50 is the midpoint of the concentration-response curve, whichever way the signal moves. Consider `CCC(=O)Nc1ccc(Cl)c(Cl)c1`, for which the AC50 is 4.67 µM (active).
Consider `Nc1c(Cl)cc([N+](=O)[O-])cc1Cl`, for which the AC50 is 4.29 µM (active).
As for `CCOC(=O)CC(SP(=O)(OC)OC)C(=O)OCC` (centres undefined), the outcome was inactive.
For the compound `CCCOCC(=Nc1ccc(Cl)cc1C(F)(F)F)n1ccnc1`, the AC50 is 0.687 µM (active).
For `O=[N+]([O-])c1cc(C(F)(F)F)c(Cl)c([N+](=O)[O-])c1Nc1ncc(C(F)(F)F)cc1Cl`, the AC50 is 0.499 µM (active).
For `CCCCOC(=O)c1ccccc1C(=O)O`, the compound was called inactive.
On to `CCCCN(CC)c1c([N+](=O)[O-])cc(C(F)(F)F)cc1[N+](=O)[O-]`, for which the AC50 was 5.9 µM (active).
Turning to `CCNc1nc(Cl)nc(NC(C)(C)C#N)n1`, the result was inactive.
As to `CN(C)[C@@H]1C(=O)C(C(N)=O)=C(O)[C@@]2(O)C(=O)C3=C(O)c4c(O)cccc4[C@@](C)(O)[C@H]3[C@H](O)[C@@H]12`, the outcome was inactive.

Read-out in a further experiment: Broad substrate specificity ATP-binding cassette transporter ABCG2 (Homo sapiens) (UniProt Q9UNQ0)
Nature of the experiment: CLD_ABCG2_48hr: CellzDirect (CLD) Gene Expression Assay for ABC Transporter (ABCG2) at 48 hours (AID 2283704).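 As to AC50: potency for induction of ABCG2 mRNA above the DMSO baseline.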 Summed up:
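ABCG2 transcript measured at 48 h by quantitative nuclease protection (chemiluminescent) and fitted for increase relative to 0.2% DMSO. Hepatocyte cultures from separate donors got fresh compound daily over two days; morphology annotated cytotoxicity.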
On to `CC1(C(=O)Nc2ccc(O)c(Cl)c2Cl)CCCCC1`, for which the result was inactive.
Consider `C[N+]1(C)CCCCC1`, for which the outcome was inactive.
Consider `CCc1cnc(C2=NC(C)(C(C)C)C(=O)N2)c(C(=O)O)c1` (centres undefined), for which the call was inactive.
With `COP(=O)(OC)C(O)C(Cl)(Cl)Cl` (centres undefined), the compound was called inactive.
As for `CC1=NNC(=O)N(/N=C/c2cccnc2)C1`, the compound was classed as inactive.
Take `C[Si](Cn1cncn1)(c1ccc(F)cc1)c1ccc(F)cc1`: the AC50 is 31.6 µM (active).
In the case of `S=C1NCCN1`, the result was inactive.
As to `CCOC(=O)CC(SP(=O)(OC)OC)C(=O)OCC` (centres undefined), the result was inactive.
As to `CC(C1CC1)C(O)(Cn1cncn1)c1ccc(Cl)cc1` (centres undefined), the compound was classed as inactive.
With `FC(F)C(F)(F)OCC(Cn1cncn1)c1ccc(Cl)cc1Cl` (centres undefined), the outcome was inactive.
`CCCOCC(=Nc1ccc(Cl)cc1C(F)(F)F)n1ccnc1`: the AC50 was 20 µM (active).
On to `CCCOc1nn(C(=O)NS(=O)(=O)c2ccccc2C(=O)OC)c(=O)n1C`, for which the call was inactive.
Turning to `CCCCOC(=O)c1ccccc1C(=O)O`, the compound was classed as inactive.
Turning to `CSC1=N[C@@](C)(c2ccccc2)C(=O)N1Nc1ccccc1`, the compound was classed as inactive.
On to `C=C(C)[C@H]1Cc2c(ccc3c2O[C@@H]2COc4cc(OC)c(OC)cc4[C@@H]2C3=O)O1`, for which the AC50 was 0.309 µM (active).
On to `CC(Oc1cccc(Cl)c1)C(=O)O` (centres undefined), for which the call was inactive.
The same measure, in the same setting: under `N#CSCSC#N` stands “inactive”; under `CC[C@H](C)[C@H]1O[C@]2(C=C[C@@H]1C)C[C@@H]1C[C@@H](C/C=C(\C)[C@@H](O[C@H]3C[C@H](OC)[C@@H](O[C@H]4C[C@H](OC)[C@@H](NC)[C@H](C)O4)[C@H](C)O3)[C@@H](C)/C=C/C=C3\CO[C@@H]4[C@H](O)C(C)=C[C@@H](C(=O)O1)[C@]34O)O2`, “inactive”; under `CCCCN(CC)c1c([N+](=O)[O-])cc(C(F)(F)F)cc1[N+](=O)[O-]`, “inactive”.

Read-out in another experiment: xenobiotic metabolism (CYP1A1), CYP1A1 (gene 1543)
In words: CLD_CYP1A1_48hr: CellzDirect (CLD) Gene Expression Assay for xenobiotic metabolism (CYP1A1) at 48 hours (AID 2283705). An outline of the steps: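 CYP1A1 transcript measured by quantitative nuclease protection (chemiluminescent) 48 h after two daily treatments of human hepatocyte cultures, versus 0.2% DMSO. Morphology-based cytotoxicity flags accompany data; two donor preparations used.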
On to `Nc1nc(N)nc(NC2CC2)n1`, for which the AC50 was 11.6 µM (active).
For the compound `CCC(CC)Nc1c([N+](=O)[O-])cc(C)c(C)c1[N+](=O)[O-]`, the call was inactive.
As for `Cc1nn(-c2cc(NS(C)(=O)=O)c(Cl)cc2Cl)c(=O)n1C(F)F`, the outcome was inactive.
Same read-out and setting: under `CCc1cnc(C2=NC(C)(C(C)C)C(=O)N2)c(C(=O)O)c1` (centres undefined) stands “inactive”.
Regarding `CCC(=O)Nc1ccc(Cl)c(Cl)c1`, the AC50 is 4.64 µM (active).
Turning to `COP(=O)(OC)OC(Br)C(Cl)(Cl)Br` (centres undefined), the result was inactive.
Consider `CCOP(=S)(OCC)Oc1ccc([N+](=O)[O-])cc1`, for which the half-maximal activity concentration (AC50) was 3.61 µM (active).
With `CCOP(=S)(OCC)Oc1cc(C)nc(C(C)C)n1`, the AC50 was 4.2 µM (active).
Same read-out and setting: under `CC1=NNC(=O)N(/N=C/c2cccnc2)C1` stands 3.97 µM (active); under `C[Si](Cn1cncn1)(c1ccc(F)cc1)c1ccc(F)cc1`, 0.727 µM (active); under `Nc1c(Cl)cc([N+](=O)[O-])cc1Cl`, 4.01 µM (active).
As for `CCOC(=O)CC(SP(=O)(OC)OC)C(=O)OCC` (centres undefined), the result was inactive.
Consider `CC(C1CC1)C(O)(Cn1cncn1)c1ccc(Cl)cc1` (centres undefined), for which the compound was classed as inactive.
For the compound `FC(F)C(F)(F)OCC(Cn1cncn1)c1ccc(Cl)cc1Cl` (centres undefined), the AC50 is 8.06 µM (active).
As to `CCCOCC(=Nc1ccc(Cl)cc1C(F)(F)F)n1ccnc1`, the AC50 is 6.01 µM (active).
Still for that read-out and setting: under `O=[N+]([O-])c1cc(C(F)(F)F)c(Cl)c([N+](=O)[O-])c1Nc1ncc(C(F)(F)F)cc1Cl` stands 0.627 µM (active).
On to `CCOP(=O)(NC(C)C)Oc1ccc(SC)c(C)c1` (centres undefined), for which the compound was called inactive.
Consider `CSC1=N[C@@](C)(c2ccccc2)C(=O)N1Nc1ccccc1`, for which the AC50 was 20 µM (active).
As for `C=C(C)[C@H]1Cc2c(ccc3c2O[C@@H]2COc4cc(OC)c(OC)cc4[C@@H]2C3=O)O1`, the half-maximal activity concentration (AC50) is 2 µM (active).
For the compound `CNC(=O)Oc1cccc2c1OC(C)(C)O2`, the compound was called inactive.
On to `N#CSCSC#N`, for which the concentration at half-maximal activity (AC50) is 7.26 µM (active).
In the case of `CCCCN(CC)c1c([N+](=O)[O-])cc(C(F)(F)F)cc1[N+](=O)[O-]`, the AC50 was 20 µM (active).
`CCNc1nc(Cl)nc(NC(C)(C)C#N)n1`: the outcome was inactive.
With `CN(C)[C@@H]1C(=O)C(C(N)=O)=C(O)[C@@]2(O)C(=O)C3=C(O)c4c(O)cccc4[C@@](C)(O)[C@H]3[C@H](O)[C@@H]12`, the compound was classed as inactive.
Turning to `CNC(=O)ON=C(C)SC`, the compound was classed as inactive.
